Broadly, the AC50 is the concentration giving half of the maximal activity seen.

Active and inactive are the calls of the source. The calls were made as follows: active = hit-call score of the fitted dose curve at least 0.9, where 1 is the maximum; inactive = score below 0.9.

This is an account of results in PubChem BioAssay (EPA / NIEHS).

Experiment [1] can be described thus: APR_HepG2_NuclearSize_24hr: Apredica 24-hour HepG2 Assay for Nuclear Size (AID 2282907). Conditions: high-content imaging, actives raise or lower the signal. The gist of the method:
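After fixation and permeabilization, 24-hr-treated HepG2 cells were stained with Hoechst 33342 and imaged on an ArrayScan (20x). Doses spanned 0.39–200 uM in duplicate. Nuclear diameter changes in either direction were fitted relative to 0.5% DMSO controls.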

The nature of experiment [2]: APR_HepG2_CellLoss_24hr: Apredica 24-hour HepG2 Assay for Cell Loss (AID 2282908).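 As to AC50: fit in both directions so a hit may be cell loss or gain.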 The following applies: high-content imaging. The gist of the method: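 Duplicate wells received compound at ten concentrations (0.39–200 uM; final DMSO 0.5% v/v). After fixation with formaldehyde, nuclei stained with Hoechst 33342 were imaged at 20x. Loss or gain of cell count was fitted relative to DMSO controls.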

Experiment [3] in a line: APR_HepG2_MicrotubuleCSK_24hr: Apredica 24-hour HepG2 Assay for Microtubule CSK Stabilty (AID 2282909). Conditions: HepG2 microtubule cytoskeleton imaging, actives raise or lower the signal. Put shortly: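 Microtubule stability is scored from tubulin immunofluorescence in fixed HepG2 cells imaged at 20x. Cells receive ten compound concentrations up to 200 uM for 24 h; taxol and DMSO serve as positive and negative controls.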

A short description of experiment [4]: APR_HepG2_MitoticArrest_24hr: Apredica 24-hour HepG2 Assay for Mitotic Arrest (AID 2282910). The following applies: high-content imaging, actives raise or lower the signal. Put shortly:
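High-content imaging of fixed HepG2 cells labeled with Hoechst 33342 and anti-phospho-histone H3, after 24 h treatment. Ten concentrations 0.39 to 200 uM in duplicate, final DMSO 0.5%; changes fitted both directions relative to DMSO.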

Experiment [5] can be described thus: APR_HepG2_MitoMembPot_24hr: Apredica 24-hour HepG2 Assay for Mitochondrial Membrane Potential (AID 2282911). The following applies: imaging, actives raise or lower the signal. Put shortly: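 HepG2 cells exposed 24 h to 0.39–200 uM compounds in duplicate, 0.5% v/v DMSO final. MitoTracker Red CMXRos 250 nM loaded 30 min before formaldehyde fixation; high-content imaging at 20x, bidirectional fit versus DMSO.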

The nature of experiment [6]: APR_HepG2_MitoMass_24hr: Apredica 24-hour HepG2 Assay for Mitochondrial Mass (AID 2282912). Conditions: high-content imaging, actives raise or lower the signal. Put shortly: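 Readout: fluorescence of MitoTracker Red CMXRos (250 nM, added 30 min pre-fixation) in fixed HepG2 cells imaged by HCS. Exposure lasted 24 hr at 0.39–200 uM; increases and decreases were both fitted relative to DMSO.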

Experiment [7] can be described thus: APR_HepG2_p53Act_24hr: Apredica 24-hour HepG2 Assay for p53 Activation (AID 2282913).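 Also: p53 protein immunofluorescence averaged per cell in HepG2 with Hoechst nuclei.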 Conditions: high-content imaging, actives raise or lower the signal. Put shortly: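 HepG2 cells exposed 24 h to compounds at 0.39–200 uM in duplicate, 0.5% v/v DMSO final; fixed, permeabilized, stained with anti-p53 antibody and Hoechst 33342; fluorescence imaging; bidirectional curve fit versus DMSO.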

The nature of experiment [8]: APR_HepG2_CellLoss_72hr: Apredica 72-hour HepG2 Assay for Cell Loss (AID 2282915). Conditions: high-content imaging. Put shortly: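 Cell number comes from Hoechst 33342-labelled nuclei, imaged at 20x after 3.7% formaldehyde fixation. Dosing was 0.39–200 uM, ten concentrations in duplicate, 0.5% DMSO final, for 72 h. Bidirectional fit relative to DMSO baseline.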
Experiment [9] in a line: APR_HepG2_P-H2AX_72hr: Apredica 72-hour HepG2 Assay for H2AX Phosphorylation (AID 2282916).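 Also: phospho-histone H2A.x immunostain intensity per cell marking DNA damage.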 Conditions: imaging, actives raise or lower the signal. The gist of the method: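 Phospho-H2A.x imaging endpoint in HepG2 after 72 hr compound exposure (0.39–200 uM, duplicate wells). Activity derived by bidirectional curve fitting with DMSO as baseline.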
The nature of experiment [10]: APR_HepG2_MitoMembPot_72hr: Apredica 72-hour HepG2 Assay for Mitochondrial Membrane Potential (AID 2282917). The following applies: imaging, actives raise or lower the signal. Put shortly: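 Membrane potential read by MitoTracker Red CMXRos (250 nM, 30 min, pre-fixation) fluorescence imaging of HepG2 after 72 hr exposure. Ten concentrations, 0.39–200 uM, duplicate wells, 0.5% DMSO; fitted in both directions against DMSO baseline.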

Experiment [11] is described as follows: APR_HepG2_MitoticArrest_72hr: Apredica 72-hour HepG2 Assay for Mitotic Arrest (AID 2282918). The following applies: high-content imaging, actives raise or lower the signal. Put shortly: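 HepG2 cells treated 72 h at 0.39–200 uM, 0.5% DMSO final; formaldehyde-fixed, stained with Hoechst 33342 and phospho-histone H3 antibody, imaged by high-content fluorescence; bidirectional fit versus DMSO.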

The nature of experiment [12]: APR_HepG2_MicrotubuleCSK_72hr: Apredica 72-hour HepG2 Assay for Microtubule CSK Stabilty (AID 2282919). Conditions: HepG2 microtubule cytoskeleton, high-content imaging, actives raise or lower the signal. Put shortly:
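High-content imaging of alpha-tubulin staining in fixed HepG2 cells after 72 hr treatment with ten concentrations from 0.39 to 200 uM (0.5% DMSO). Fitting was bidirectional against DMSO; taxol served as positive control.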

Experiment [13] can be described thus: APR_HepG2_P-H2AX_24hr: Apredica 24-hour HepG2 Assay for H2AX Phosphorylation (AID 2282920). The following applies: high-content imaging, actives raise or lower the signal. The gist of the method: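 HepG2 cells dosed 24 h at 0.39–200 uM (10 points, duplicate, 0.5% DMSO final). Formaldehyde-fixed and permeabilized, then immunostained for phospho-H2A.x with Hoechst. Fluorescence quantified by high-content imaging, fitted bidirectionally versus DMSO.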

Experiment [14] can be described thus: APR_HepG2_StressKinase_72hr: Apredica 72-hour HepG2 Assay for Stress Kinase (AID 2282921). Conditions: HepG2 stress kinase (phospho-c-Jun) imaging, actives raise or lower the signal. Put shortly: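 Stress kinase signal reflects nuclear phospho-c-Jun staining in fixed, permeabilized cells exposed 72 h to compound at 0.39–200 uM; DMSO-normalized, fitted for increases or decreases.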

A short description of experiment [15]: APR_HepG2_StressKinase_24hr: Apredica 24-hour HepG2 Assay for Stress Kinase (AID 2282922). The following applies: HepG2 stress kinase (phospho-c-Jun) imaging, actives raise or lower the signal. Put shortly:
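High-content imaging of phospho-c-Jun immunofluorescence in fixed, permeabilized HepG2 cells after 24 h dosing. Ten concentrations, 0.39 to 200 uM, run in duplicate at 0.5% v/v DMSO; gain or loss of signal versus DMSO.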

The nature of experiment [16]: APR_HepG2_MitoMass_72hr: Apredica 72-hour HepG2 Assay for Mitochondrial Mass (AID 2282924).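 Also: MitoTracker Red CMXRos stain intensity per cell imaged as mitochondrial mass.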 The following applies: high-content imaging, actives raise or lower the signal. The gist of the method: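 Readout is imaged MitoTracker Red (250 nM, 30 min, pre-fixation) signal, fitted bidirectionally against DMSO baseline. Human HepG2 liver cells received compound 0.39–200 uM in duplicate for 72 hr, final DMSO 0.5%.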

The nature of experiment [17]: APR_HepG2_NuclearSize_72hr: Apredica 72-hour HepG2 Assay for Nuclear Size (AID 2282925). Conditions: high-content imaging, actives raise or lower the signal. The gist of the method:
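Nuclear size was read by high-content imaging of Hoechst 33342 stain after formaldehyde fixation. Compounds ran 72 h on HepG2 at 0.39 to 200 uM, with final DMSO 0.5% v/v. Curves fitted both directions relative to DMSO control.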

A short description of experiment [18]: APR_HepG2_CellCycleArrest_72hr: Apredica 72-hour HepG2 Assay for Cell Cycle Arrest (AID 2282914). Conditions: high-content imaging, actives raise or lower the signal. The gist of the method:
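HepG2 cells exposed 72 h in duplicate to 0.39–200 uM compound, 0.5% DMSO final. Formaldehyde-fixed, Hoechst 33342-stained nuclei imaged at 20x, six fields per well; DNA content per valid cell quantified by cell-cycle image analysis, bidirectional fit versus DMSO.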

Experiment [19] is described as follows: APR_HepG2_StressKinase_1hr: Apredica 1-hour HepG2 Assay for Stress Kinase (AID 2282906). The following applies: HepG2 stress kinase (phospho-c-Jun) imaging, actives raise or lower the signal. Put shortly:
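High-content imaging of phospho-c-Jun immunostaining (with Hoechst nuclear identification) after a 1 h exposure of HepG2 cells to 10 concentrations from 0.39 to 200 uM, final DMSO 0.5%. Fitted bidirectionally against DMSO.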

For the compound `Cc1cccc([N+](=O)[O-])c1`, the call in experiment [1], in experiment [2], in experiment [3], in experiment [4], in experiment [5] and in experiment [6] was inactive. Besides, the outcome in experiment [7], in [8], in [9], in experiment [10], in experiment [11] and in [12] was inactive. Further, the result in [13], in [14], in [15], in experiment [16] and in experiment [17] was inactive.

`C[C@]12CCC(=O)C=C1CC[C@@H]1[C@@H]2CC[C@]2(C)C(=O)CC[C@@H]12`: the result in experiment [1], in [2], in experiment [3], in [4], in experiment [5] and in experiment [6] was inactive. In addition, the outcome in experiment [7], in [18], in experiment [9], in experiment [10], in experiment [11] and in experiment [12] was inactive. Also, the outcome in experiment [13], in experiment [14], in [15], in [16] and in experiment [17] was inactive.

For the compound `CCOC(=O)C(O)(c1ccc(Cl)cc1)c1ccc(Cl)cc1`, the AC50 in experiment [1] is 72.9 µM (active); in [2] it was 72.3 µM (active); in experiment [3], 89.7 µM (active); in experiment [4], 70.5 µM (active); in [5], 7.9 µM (active); in experiment [6], 59.5 µM (active). Moreover, the AC50 was 82.7 µM (active) in experiment [7]; 44.7 µM (active) in [18]; 69.6 µM (active) in [8]; 48.1 µM (active) in [9]; 77.5 µM (active) in experiment [13]; 105 µM (active) in experiment [17]. In addition, the call in experiment [10], in experiment [12], in experiment [14], in experiment [15] and in experiment [16] was inactive.

`C=CC(=O)NCNC(=O)C=C`: the compound was classed as inactive in [1], in experiment [2], in experiment [3], in [4], in experiment [5] and in experiment [6]. In addition, the call in [7], in [18], in experiment [9], in [10], in experiment [12] and in experiment [13] was inactive. Also, the result in experiment [14], in [15], in [16] and in [17] was inactive.

As for `C[C@]12CCC(=O)C=C1CC[C@@H]1[C@@H]2CC[C@@]2(C)[C@H]1CC[C@]2(C)O`, the result in [1], in experiment [2], in [3], in [4], in experiment [5] and in [6] was inactive. Besides, the compound was called inactive in experiment [7], in [18], in experiment [9], in [10], in [12] and in [13]. Besides, the call in experiment [14], in [15], in [16] and in experiment [17] was inactive.

In the case of `Cc1ccccc1O`, the compound was called inactive in [1], in experiment [2], in experiment [3], in experiment [4], in experiment [5] and in [6]. The outcome in experiment [7], in experiment [18], in [9], in experiment [10], in experiment [12] and in experiment [13] was inactive. The compound was called inactive in experiment [14], in experiment [15], in [16] and in experiment [17].

In the case of `Cc1ccccc1CO[C@@H]1C[C@@]2(C(C)C)CC[C@]1(C)O2`, the call in experiment [19], in [1], in experiment [2], in [3], in experiment [4] and in experiment [5] was inactive. The result in experiment [6], in [8], in experiment [9], in [10], in experiment [12] and in experiment [13] was inactive. Further, the compound was called inactive in [14], in experiment [15], in [16] and in experiment [17].

Consider `NS(=O)(=O)C(F)(F)C(F)(F)C(F)(F)C(F)(F)C(F)(F)C(F)(F)C(F)(F)C(F)(F)F`, for which the outcome in [1], in experiment [3], in experiment [4], in [6], in experiment [12] and in experiment [14] was inactive. The call in experiment [15], in experiment [16] and in experiment [17] was inactive. In addition, the half-maximal activity concentration (AC50) in [2] was 93.4 µM (active); in experiment [5], 72.5 µM (active); in experiment [7] it was 101 µM (active); in experiment [18], 46.1 µM (active); in experiment [8], 63.4 µM (active); in experiment [9] it was 99.3 µM (active). The AC50 was 102 µM (active) in experiment [10] and 100 µM (active) in experiment [13].
